Test [1] can be described thus: ATG_DR4_LXR_CIS: Attagene CIS-FACTORIAL HepG2 Assay for human Liver X Receptor (LXR), DR4 submotif (AID 2282929). As to conditions: HepG2 Attagene DR4 cis-reporter, mRNA transcription; AC50: actives raise or lower the signal unless noted; outcome: actives raise or lower the signal unless noted. In a few lines:
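HepG2 cells transiently transfected with cis-promoter-driven multiplexed reporter units (DR4 element) were dosed for 24 h. Reporter mRNA was quantified by RT-PCR, fluorescent primer extension, HpaI digestion and capillary electrophoresis; bidirectional fitting versus DMSO baseline.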

Test [2] concerns the target Aryl hydrocarbon receptor (Homo sapiens) (UniProt P35869). Put plainly: ATG_Ahr_CIS: Attagene CIS-FACTORIAL HepG2 Assay for human Aryl Hydrocarbon Receptor (Ahr) (AID 2282930). Particulars: HepG2 AhR cis-factorial reporter transcription; actives raise or lower the signal. In outline: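 Following 24 h of chemical dosing, transfected HepG2 liver cells with cis-driven reporter units were lysed for RNA; reporter mRNA was quantified via RT-PCR and capillary electrophoresis, and responses fitted bidirectionally from DMSO.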

The nature of test [3]: ATG_AP_1_CIS: Attagene CIS-FACTORIAL HepG2 Assay for human Activator Protein 1 (AP-1) (AID 2282931). As to conditions: HepG2 Attagene cis-factorial AP-1 reporter mRNA; actives raise or lower the signal. In outline: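 HepG2 cells transiently transfected with cis-element-driven multiplex reporter units; 24 h compound exposure. Reporter mRNA quantified by RT-PCR, FAM-labelled fragments resolved by capillary electrophoresis; bidirectional fit versus DMSO baseline.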

The nature of test [4]: ATG_AP_2_CIS: Attagene CIS-FACTORIAL HepG2 Assay for human Activator Protein 2 (AP-2) (AID 2282932). Particulars: HepG2 AP-2 cis-reporter, Attagene transcription factor profiling; AC50: actives raise or lower the signal unless noted; outcome: actives raise or lower the signal unless noted. In outline:
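HepG2 cells were transiently transfected with multiple cis-promoter reporter transcription units and dosed for 24 h. Reporter mRNA was measured by RT-PCR with capillary electrophoresis fluorescence; bidirectional fits relative to DMSO baseline.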

Test [5] is described as follows: ATG_BRE_CIS: Attagene CIS-FACTORIAL HepG2 Assay for human Bone Morphogenetic Protein (BMP) Response Element (BRE) (AID 2282933). As to conditions: HepG2 BMP response element reporter, Attagene transcription factor profiling; actives raise or lower the signal. In a few lines:
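Endogenous transcription factor activity read in transiently transfected HepG2 cells after 24 h chemical exposure. Bidirectional curve fitting against DMSO; readout is reporter transcript level by RT-PCR with capillary electrophoresis of labelled products.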

Test [6] deals with Retinoic acid receptor alpha (Homo sapiens) (UniProt P10276). As to the kind of experiment: ATG_DR5_RAR_CIS: Attagene CIS-FACTORIAL HepG2 Assay for human Retinoic Acid Receptor Alpha (RARE), DR5 submotif (AID 2282934). As to conditions: HepG2 Attagene cis-factorial RARE DR5 reporter, mRNA; actives raise or lower the signal. In a few lines: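 Transfected HepG2 reporter cells are exposed to chemicals for 24 h. Then RNA is extracted and the DR5 element reporter transcript is measured by RT-PCR and capillary electrophoresis, with bidirectional curve fitting relative to DMSO.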

For test [7], the target named is Transcription factor E2F1 (Homo sapiens) (UniProt Q01094). Put plainly: ATG_E2F_CIS: Attagene CIS-FACTORIAL HepG2 Assay for human E2F Transcription Factor 1 (AID 2282935). As to conditions: HepG2 Attagene cis-reporter, E2F reporter RNA transcripts; actives raise or lower the signal. In outline: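 HepG2 cells transiently transfected with multiplexed cis-element reporter units, dosed for 24 h. Reporter mRNA measured by RT-PCR, 6-FAM primer-extension labeling, HpaI digestion and capillary electrophoresis; bidirectional fit versus DMSO baseline.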

A short description of test [8]: ATG_M_61_CIS: Attagene CIS-FACTORIAL HepG2 Assay for M61 Transcription Factor (Internal Marker) (AID 2282937). Particulars: HepG2 Attagene CIS-FACTORIAL M61 internal marker reporter; actives raise or lower the signal. In a few lines: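 HepG2 cells transiently transfected with cis-element-driven multiple reporter transcription units, dosed for 24 h. Reporter mRNA measured by RT-PCR, 6-FAM primer-extension labelling, HpaI digestion and capillary electrophoresis; bidirectional fit versus DMSO baseline.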

Test [9] is described as follows: ATG_EGR_CIS: Attagene CIS-FACTORIAL HepG2 Assay for human Early Growth Response 1 (EGR1) (AID 2282938). Particulars: HepG2 Attagene CIS-FACTORIAL EGR reporter mRNA; actives raise or lower the signal. In outline: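 HepG2 cells transiently transfected with cis-promoter-driven multiplexed reporter transcription units; reporter mRNA measured 24 h after compound dosing by RT-PCR, 6-FAM primer extension, HpaI digestion and capillary electrophoresis. Bidirectional fit versus DMSO baseline.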

Test [10] can be described thus: ATG_M_19_CIS: Attagene CIS-FACTORIAL HepG2 Assay for M19 Transcription Factor (Internal Marker) (AID 2282939). As to conditions: HepG2 Attagene CIS-FACTORIAL M19 internal marker reporter; actives raise or lower the signal. In a few lines:
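Internal marker readout, fitted in both directions against DMSO, from HepG2 cells carrying transfected cis-element reporter constructs; RT-PCR and capillary electrophoresis of reporter mRNA after 24 h exposure.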

The nature of test [11]: ATG_ERE_CIS: Attagene CIS-FACTORIAL HepG2 Assay for Estrogen Response Element (ERE) (AID 2282940). Particulars: HepG2 ERE cis-reporter, Attagene RNA transcript; actives raise or lower the signal. In a few lines:
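After 24 h compound treatment, RNA from transfected HepG2 cells was reverse-transcribed, reporter cDNA PCR-amplified, FAM-labelled, HpaI-cut and resolved by capillary electrophoresis. ERE-driven cis reporter transcripts reflect endogenous factors; gain or loss scored against DMSO.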

A short description of test [12]: ATG_Ets_CIS: Attagene CIS-FACTORIAL HepG2 Assay for human Erythroblast Transformation Specific (ETS) (AID 2282941). As to conditions: HepG2 ETS cis-reporter transcription; AC50: actives raise or lower the signal unless noted; outcome: actives raise or lower the signal unless noted. In a few lines: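 HepG2 cells transiently transfected with cis-promoter reporter transcription units were dosed for 24 h; reporter mRNA was measured by RT-PCR, 6-FAM primer extension, HpaI digestion and capillary electrophoresis, with bidirectional fitting against DMSO baseline.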

The target in test [13] is Hepatocyte nuclear factor 3-beta (Homo sapiens) (UniProt Q9Y261). Put plainly: ATG_FoxA2_CIS: Attagene CIS-FACTORIAL HepG2 Assay for human Forkhead box A2 (FOXA2) (AID 2282942). As to conditions: HepG2 cis-reporter transcription factor activity, 24 h; actives raise or lower the signal. In a few lines:
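HepG2 cells transiently transfected with multiple cis-regulated reporter transcription units, dosed for 24 h. Reporter mRNA measured by RT-PCR, 6-FAM labelling, HpaI digestion and capillary electrophoresis; bidirectional fitting against DMSO baseline.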

Test [14] in a line: ATG_FoxO_CIS: Attagene CIS-FACTORIAL HepG2 Assay for human Forkhead box O (FoxO) (AID 2282943). As to conditions: HepG2 Attagene cis-reporter, FoxO element, mRNA; actives raise or lower the signal. In a few lines:
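24 h chemical exposure, HepG2 with transient cis-MRTU transfection. RNA extraction, oligo(dT) RT, reporter-specific PCR, primer-extension labelling, HpaI digestion, CE fragment analysis; bidirectional fit, DMSO baseline.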

The nature of test [15]: ATG_GATA_CIS: Attagene CIS-FACTORIAL HepG2 Assay for human GATA Binding Protein (AID 2282944). As to conditions: HepG2 GATA cis-element reporter, Attagene multiplex mRNA; actives raise or lower the signal. In a few lines: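 Reporter transcripts from a GATA cis-regulated unit, among multiplexed reporters in transfected HepG2 cells, were measured by RT-PCR with capillary electrophoresis after 24 h dosing. Induction or loss scored relative to DMSO.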

Test [16] is described as follows: ATG_GLI_CIS: Attagene CIS-FACTORIAL HepG2 Assay for human Zinc Finger Protein GLI1 (AID 2282945). Particulars: HepG2, Attagene cis-factorial reporter mRNA, GLI element; actives raise or lower the signal. In outline: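 HepG2 cells transiently transfected with cis-promoter multiplexed reporter units report endogenous transcription factor activity. After 24 h chemical exposure, reporter mRNA was quantified by RT-PCR, 6-FAM labelling, HpaI digestion and capillary electrophoresis, with bidirectional fitting against DMSO.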

Test [17] deals with Bile acid receptor (Homo sapiens) (UniProt Q96RI1). As to the kind of experiment: ATG_IR1_CIS: Attagene CIS-FACTORIAL HepG2 Assay for human Nuclear Receptor Subfamily 1 Group H Member 4 (NR1H4), IR1 submotif (AID 2282946). Particulars: IR1 reporter transcription, actives raise or lower the signal. In outline: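 Transient MRTU transfection, HepG2; 24 h dosing; RNA → RT-PCR → 6-FAM primer extension → HpaI digest → capillary electrophoresis fluorescence. Gain/loss of signal fitted relative to DMSO.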

Test [18] is described as follows: ATG_GRE_CIS: Attagene CIS-FACTORIAL HepG2 Assay for human Glucocorticoid Response Elements (GRE) (AID 2282947). Particulars: HepG2 GRE cis-reporter, Attagene multiplex mRNA; AC50: actives raise or lower the signal unless noted; outcome: actives raise or lower the signal unless noted. In a few lines:
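HepG2 cells transiently transfected with multiple cis-promoter reporter units measure endogenous TF activity; 24 h compound exposure. Reporter mRNA quantified by RT-PCR, FAM labelling, HpaI digestion and capillary electrophoresis; bidirectional fit vs DMSO baseline.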

A short description of test [19]: ATG_ISRE_CIS: Attagene CIS-FACTORIAL HepG2 Assay for human Interferon Regulatory Factor 1 (IRF1) binding to an Interferon-Stimulated Response Element (ISRE) (AID 2282948). As to conditions: HepG2 ISRE cis-reporter (Attagene), mRNA transcription readout; actives raise or lower the signal. In outline:
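HepG2 cells transiently transfected with multiplexed cis-promoter reporter units; after 24 h compound exposure, reporter mRNA quantified by RT-PCR, FAM labelling, HpaI digestion and capillary electrophoresis. Bidirectional fit versus DMSO baseline.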

The structures appear in SMILES notation. Calls of active or inactive are those of the source. Rule for the calls: active = hit-call score of the fitted dose curve at least 0.9, where 1 is the maximum; inactive = score below 0.9.

Aryl hydrocarbon receptor (Homo sapiens), sequence (P35869 whole entry, looked up): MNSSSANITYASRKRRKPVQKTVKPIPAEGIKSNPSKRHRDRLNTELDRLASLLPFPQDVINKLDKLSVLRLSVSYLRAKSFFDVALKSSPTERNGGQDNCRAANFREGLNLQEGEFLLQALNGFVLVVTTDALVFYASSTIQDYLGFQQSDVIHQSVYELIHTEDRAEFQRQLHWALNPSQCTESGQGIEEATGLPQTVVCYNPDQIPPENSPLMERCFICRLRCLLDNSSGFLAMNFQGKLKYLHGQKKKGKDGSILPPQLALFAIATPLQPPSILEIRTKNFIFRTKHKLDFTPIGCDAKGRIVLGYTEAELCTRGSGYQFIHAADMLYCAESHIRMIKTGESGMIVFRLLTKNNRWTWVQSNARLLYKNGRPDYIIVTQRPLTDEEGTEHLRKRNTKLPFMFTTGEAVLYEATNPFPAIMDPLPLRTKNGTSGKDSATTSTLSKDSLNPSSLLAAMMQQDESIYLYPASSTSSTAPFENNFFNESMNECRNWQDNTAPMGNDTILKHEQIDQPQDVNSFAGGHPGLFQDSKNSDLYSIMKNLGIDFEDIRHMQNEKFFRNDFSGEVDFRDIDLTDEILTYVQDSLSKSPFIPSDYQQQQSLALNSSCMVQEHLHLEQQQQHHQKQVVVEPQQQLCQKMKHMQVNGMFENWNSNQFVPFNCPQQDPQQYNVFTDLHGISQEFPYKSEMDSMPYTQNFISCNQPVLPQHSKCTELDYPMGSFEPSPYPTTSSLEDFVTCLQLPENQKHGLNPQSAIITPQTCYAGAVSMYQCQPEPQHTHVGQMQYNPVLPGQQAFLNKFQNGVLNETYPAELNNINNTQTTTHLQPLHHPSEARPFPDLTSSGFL
Transcription factor E2F1 (Homo sapiens), sequence (Q01094 whole entry, looked up): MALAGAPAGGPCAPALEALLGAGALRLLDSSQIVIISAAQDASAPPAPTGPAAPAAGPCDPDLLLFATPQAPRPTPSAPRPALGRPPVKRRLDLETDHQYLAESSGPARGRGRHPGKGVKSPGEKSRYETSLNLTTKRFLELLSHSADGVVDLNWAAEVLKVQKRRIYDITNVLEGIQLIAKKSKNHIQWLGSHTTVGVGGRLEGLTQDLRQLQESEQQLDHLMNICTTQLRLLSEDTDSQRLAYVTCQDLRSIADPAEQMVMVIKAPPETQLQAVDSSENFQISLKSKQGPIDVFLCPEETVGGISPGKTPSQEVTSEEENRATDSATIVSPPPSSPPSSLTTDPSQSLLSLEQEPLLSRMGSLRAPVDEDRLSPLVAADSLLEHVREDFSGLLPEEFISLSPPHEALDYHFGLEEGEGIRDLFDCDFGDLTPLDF
Hepatocyte nuclear factor 3-beta (Homo sapiens), sequence (Q9Y261 whole entry, looked up): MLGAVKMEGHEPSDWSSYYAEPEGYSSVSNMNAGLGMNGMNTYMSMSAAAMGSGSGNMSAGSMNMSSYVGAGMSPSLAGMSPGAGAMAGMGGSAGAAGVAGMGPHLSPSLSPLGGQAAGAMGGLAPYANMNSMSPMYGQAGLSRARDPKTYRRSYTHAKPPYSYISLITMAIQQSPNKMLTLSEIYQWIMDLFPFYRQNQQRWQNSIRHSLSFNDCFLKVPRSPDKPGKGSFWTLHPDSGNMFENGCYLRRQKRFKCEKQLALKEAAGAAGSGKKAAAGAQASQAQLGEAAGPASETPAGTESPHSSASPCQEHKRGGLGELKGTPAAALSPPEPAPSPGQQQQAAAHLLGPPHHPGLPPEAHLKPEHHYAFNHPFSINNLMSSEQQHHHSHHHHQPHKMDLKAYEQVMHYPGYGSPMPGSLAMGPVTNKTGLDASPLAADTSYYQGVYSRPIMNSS
Retinoic acid receptor alpha (Homo sapiens), sequence (P10276 whole entry, looked up): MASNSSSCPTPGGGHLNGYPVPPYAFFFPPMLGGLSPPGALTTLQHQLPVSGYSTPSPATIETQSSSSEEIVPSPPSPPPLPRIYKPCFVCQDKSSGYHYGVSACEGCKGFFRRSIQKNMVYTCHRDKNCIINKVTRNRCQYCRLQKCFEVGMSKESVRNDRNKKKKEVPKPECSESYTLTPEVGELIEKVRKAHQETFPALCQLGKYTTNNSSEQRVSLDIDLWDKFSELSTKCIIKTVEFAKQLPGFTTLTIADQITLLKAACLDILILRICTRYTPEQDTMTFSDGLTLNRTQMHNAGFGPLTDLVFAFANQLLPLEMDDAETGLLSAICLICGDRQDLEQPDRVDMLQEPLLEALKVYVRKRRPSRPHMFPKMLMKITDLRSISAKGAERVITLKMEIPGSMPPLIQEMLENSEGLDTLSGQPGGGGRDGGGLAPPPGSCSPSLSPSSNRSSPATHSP
Bile acid receptor (Homo sapiens), sequence (Q96RI1 whole entry, looked up): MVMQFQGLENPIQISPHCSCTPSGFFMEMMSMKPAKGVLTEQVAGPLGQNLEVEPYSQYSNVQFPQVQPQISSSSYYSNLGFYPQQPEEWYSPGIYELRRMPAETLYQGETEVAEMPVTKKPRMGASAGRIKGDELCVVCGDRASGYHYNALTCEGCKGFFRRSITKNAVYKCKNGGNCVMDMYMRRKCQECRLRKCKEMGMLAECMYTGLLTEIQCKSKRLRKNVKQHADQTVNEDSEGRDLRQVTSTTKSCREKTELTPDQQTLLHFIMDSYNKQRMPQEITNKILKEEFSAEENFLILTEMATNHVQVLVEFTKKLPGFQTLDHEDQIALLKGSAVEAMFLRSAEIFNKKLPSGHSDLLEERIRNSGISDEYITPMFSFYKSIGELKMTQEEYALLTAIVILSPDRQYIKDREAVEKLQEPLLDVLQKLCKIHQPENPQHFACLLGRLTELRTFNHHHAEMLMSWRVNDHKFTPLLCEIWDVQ

As a reminder, the AC50 is the midpoint of the concentration-response curve, whichever way the signal moves. With `c1ccc(CNc2ncnc3c2ncn3C2CCCCO2)cc1` (centres undefined), the outcome in test [1], in test [3], in test [4], in test [5], in test [6] and in [7] was inactive. Besides, the molecule was classed as inactive in test [8], in [9], in test [10], in [11], in test [12] and in [13]. Moreover, the outcome in test [14], in test [15], in test [16], in test [17], in test [18] and in [19] was inactive. For the same molecule, the AC50 in [2] was 57 µM (active).

For the molecule `CCOCCOCC`, the result in [1], in test [2], in [3], in [4], in test [5] and in [6] was inactive. Besides, the call in test [7], in test [8], in [9], in test [10], in [11] and in [12] was inactive. The outcome in test [13], in test [14], in test [15], in test [16], in [17] and in test [18] was inactive. Also, the call in test [19] was inactive.

With `O=C(c1cc(O)c(O)c(O)c1)c1ccc(O)c(O)c1O`, the molecule was classed as inactive in test [1], in test [3], in test [4], in test [6], in test [7] and in [8]. Besides, the molecule was classed as inactive in [9], in [10], in test [11], in test [12], in test [13] and in [14]. In addition, the outcome in test [15], in [16], in test [17] and in [19] was inactive. Moreover, the AC50 in [2] was 36 µM (active); in test [5] it was 4.01 µM (active).

With `NC(C(F)(F)F)C(F)(F)F`, the outcome in test [1], in test [2], in test [3], in test [4], in test [5] and in test [6] was inactive. The molecule was classed as inactive in test [7], in test [8], in test [9], in test [10], in test [11] and in test [12]. In addition, the result in [13], in test [14], in [15], in test [16], in test [17] and in test [19] was inactive.

The values are drawn from PubChem BioAssay (EPA / NIEHS).
